Assay [1] concerns the target Retinoic acid receptor RXR-alpha (Homo sapiens) (UniProt P19793). The assay is described as follows: qHTS assay to identify small molecule agonists of the RXR signaling pathway (AID 1159527; calls by dose curve; also: nearly all actives have a fitted effect of over 35% in size). The essentials: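 Beta-lactamase reporter assay, agonist format. Engineered HEK 293T line, charcoal-stripped FBS at 2%, overnight (16 hr) exposure, fluorescence at 460 and 530 nm after 405 nm excitation.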
For orientation: qHTS replaces the single test concentration by a dilution series.

Assay [2] in a line: qHTS assay to identify small molecule agonists of the RXR signaling pathway - cell viability counter screen (AID 1159529).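 Also: HEK 293T cells carrying an RXR-alpha UAS beta-lactamase reporter; series mostly up to about 77 µM; nearly all actives have a fitted effect of over 50% in size.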 The essentials: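 Same-well viability check after the LiveBLAzer FRET read: CellTiter-Glo added, luminescence measured after 30 min at room temperature. Reporter HEK 293T cells had been treated with compounds for 16 hr following a 5 hr preincubation.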
The nature of assay [3]: qHTS assay to identify small molecule antagonists of the retinoid acid receptor (RAR) signaling pathway - cell viability counter screen (AID 1159551). Also: nearly all actives have a fitted effect of over 35% in size. The essentials: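 C3RL4 cells were seeded overnight at 37 C, then treated with compounds plus 1 uM (final) retinol for 6 h at 37 C. Viability was read as ATP by CellTiter-Glo luminescence after 30 min at room temperature.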

Assay [4] can be described thus: qHTS assay to identify small molecule antagonists of the retinoic acid receptor (RAR) signaling pathway (AID 1159552; also: nearly all actives have a fitted effect of over 50% in size). The essentials: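 Readout: luciferase luminescence, 30 min post-reagent at RT. Setup: C3RL4 RARE reporter cells, compounds plus retinol 1 uM final, 6 hr incubation at 37 C and 5% CO2.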
Assay [5] can be described thus: qHTS assay to identify small molecule agonists of the retinoic acid receptor (RAR) signaling pathway (AID 1159553). Also: potency is read from the fitted curve at half-maximal effect. The essentials:
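C3RL4 cells carrying a RARE luciferase reporter were plated overnight at 37 C, then exposed to compounds in DMSO for 6 hr at 37 C and 5% CO2. Luminescence was read 30 min after luciferase reagent addition at room temperature.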

Assay [6] can be described thus: qHTS assay to identify small molecule antagonists of the estrogen related receptor (ERR) signaling pathway from Tox21 library - cell viability counter screen (AID 1224834). Also: nearly all actives have a fitted effect of over 30% in size. Also: potency is read from the fitted curve at half-maximal effect. The essentials: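 ERR reporter cells were plated 6 h before compound addition, then exposed to test compounds in DMSO for 17.5 h at 37 C. Viability was read as CellTiter-Fluor fluorescence after a 30-minute incubation at 37 C.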

Assay [7] is described as follows: qHTS assay to identify small molecule agonists of the constitutive androstane receptor (CAR) signaling pathway - cell viability counter screen (AID 1224836). Also: nearly all actives have a fitted effect of over 45% in size. Also: potency is read from the fitted curve at half-maximal effect. The essentials: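 Compound titrations (15 concentrations) went onto HepG2-CYP2B6-hCAR cells 4 h after seeding, alongside PK11195 at a final 0.75 uM; a 23 h, 37 C/5% CO2 incubation preceded CellTiter-Fluor viability measurement.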

Assay [8] is described as follows: qHTS assay to identify small molecule antagonists of the constitutive androstane receptor (CAR) signaling pathway - cell viability counter screen (AID 1224837). Also: nearly all actives have a fitted effect of over 45% in size. Also: potency is read from the fitted curve at half-maximal effect. The essentials: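 HepG2 cells stably expressing hCAR and a CYP2B6-2.2kb reporter were plated and pre-incubated 4 hr at 37 C/5% CO2, then given compounds at 15 concentrations plus 50 nM CITCO (final). After 23 hr, viability was read by CellTiter-Fluor fluorescence.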

Assay [9] has as its target Nuclear receptor subfamily 1 group I member 3 (Homo sapiens) (UniProt Q14994). Briefly: qHTS assay to identify small molecule antagonists of the constitutive androstane receptor (CAR) signaling pathway (AID 1224838). Also: nearly all actives have a fitted effect of over 40% in size. The essentials: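 HepG2 cells stably co-transfected with hCAR and a CYP2B6-2.2kb luciferase reporter were seeded 4 h before compound addition at 15 concentrations. Cells were stimulated with 50 nM CITCO (final) for 24 h at 37 C; luciferase luminescence was then read.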

The target is the same in assay [10]. The assay is described as follows: qHTS assay to identify small molecule agonists of the constitutive androstane receptor (CAR) signaling pathway (AID 1224839). Also: series mostly up to about 92 µM; nearly all actives have a fitted effect of over 15% in size. The essentials: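 In this screen, CAR-driven CYP2B6 promoter activity is measured by luminescence in HepG2-CYP2B6-hCAR cells after 24 h with test compounds and 0.75 uM PK11195 (final concentration).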

A short description of assay [11]: qHTS assay to identify small molecule antagonists of the estrogen related receptor signaling pathway with the pleiotropic PPARgamma coactivator (PGC) from Tox21 10K library - cell viability counter screen (AID 1224840; active = well fitted cell-killing curve with a large enough effect in the repeat runs, not every such curve was filed as active; also: nearly all actives have a fitted effect of over 40% in size). The essentials: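 PGC/ERR cells were seeded at 2,000 cells/well and left 6 hours at 37 C/5% CO2 before pin-tool addition of compounds in DMSO. After 17.5 hours at 37 C, CellTiter-Fluor was added and fluorescence read 30 minutes later.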

Assay [12] concerns the target Luciferin 4-monooxygenase (Photinus pyralis) (UniProt P08659). The assay is described as follows: qHTS assay to identify small molecule inhibitors of firefly luciferase (AID 1224835). Also: nearly all actives have a fitted effect of over 25% in size. Also: potency is read from the fitted curve at half-maximal effect. The essentials:
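Quantitative HTS format; KM concentrations of both substrates. Purified P. pyralis FLuc activity quantified from luminescence images.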

The nature of assay [13]: qHTS assay to identify small molecule antagonists of the estrogen related receptor signaling pathway with the pleiotropic PPARgamma coactivator (PGC) from Tox21 10K library (AID 1224841; call rule not given here; also: actives are mostly falling curves and most rising ones were filed inactive; nearly all actives have a fitted effect of over 50% in size; also: potency is read from the fitted curve at half-maximal effect). The essentials: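 PGC/ERR reporter cells were seeded at 2,000 cells/well and held 6 hours at 37 C/5% CO2 before pin-tool addition of compounds in DMSO. After 18 hours at 37 C, One-Glo was added and luminescence read after 30 minutes at room temperature.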

Assay [14] can be described thus: qHTS assay to identify small molecule agonists of the estrogen related receptor signaling pathway with the pleiotropic PPARgamma coactivator (PGC) from Tox21 10K library (AID 1224842). Also: nearly all actives have a fitted effect of over 15% in size. The essentials:
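PGC/ERR reporter cells (NTP line) were seeded 2,000 per well, rested 6 h at 37 C/5% CO2, then pin-dosed with compounds in DMSO for 18 h at 37 C; luciferase read by One-Glo luminescence after 30 min at room temperature.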

Assay [15] can be described thus: qHTS assay to identify small molecule antagonists of the estrogen related receptor (ERR) signaling pathway (AID 1224819;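 also: luminescence from an ERR-driven luciferase reporter measured with One-Glo reagent; series mostly up to about 46 µM; nearly all actives have a fitted effect of over 50% in size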). The essentials: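 ERR reporter cells were plated at 2,000 cells/well and left 6 h at 37 C/5% CO2 before pin-tool transfer of compounds in DMSO. After 18 h at 37 C, One-Glo was added and luminescence was read 30 min later at room temperature.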

Assay [16] in a line: qHTS assay to identify small molecule agonists of the estrogen related receptor (ERR) signaling pathway (AID 1224820). The essentials: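 Quantitative HTS of the LOPAC library used NTP ERR reporter cells treated 18 h at 37 C. Signal is luminescence after One-Glo addition and a 30 min room-temperature incubation.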
The subject of assay [17] is estrogen-related receptor alpha (ERRalpha) with PGC-1alpha coactivator, human. The assay is described as follows: qHTS assay to identify small molecule antagonists of the estrogen related receptor signaling pathway with the pleiotropic PPARgamma coactivator (PGC) (AID 1224821; calls by dose curve). The essentials:
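Quantitative HTS for antagonism: PGC/ERR cells received compounds after 6 h attachment and were incubated 18 h at 37 C, with luminescence (One-Glo) as the endpoint.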

Assay [18] in a line: qHTS assay to identify small molecule agonists of the estrogen related receptor signaling pathway with the pleiotropic PPARgamma coactivator (PGC) (AID 1224823). The essentials:
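Cell-based luciferase assay in the NTP-supplied PGC/ERR line, 2,000 cells/well; 18 h compound exposure at 37 C, luminescence after One-Glo.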

Records with an inconclusive call do not appear. Unmarked numbers belong to inactive results. Active and inactive are the calls of the source. Unless noted, calls follow the shape of the dose curve; as a rule, active = well fitted curve in the direction sought with a large enough effect in the repeat runs; inconclusive = weak or mixed curves; inactive = no such curve, though single readings can be large; an effect the other way counts as inactive or inconclusive.

Chain of Nuclear receptor subfamily 1 group I member 3 (Homo sapiens) (Q14994 whole entry, looked up): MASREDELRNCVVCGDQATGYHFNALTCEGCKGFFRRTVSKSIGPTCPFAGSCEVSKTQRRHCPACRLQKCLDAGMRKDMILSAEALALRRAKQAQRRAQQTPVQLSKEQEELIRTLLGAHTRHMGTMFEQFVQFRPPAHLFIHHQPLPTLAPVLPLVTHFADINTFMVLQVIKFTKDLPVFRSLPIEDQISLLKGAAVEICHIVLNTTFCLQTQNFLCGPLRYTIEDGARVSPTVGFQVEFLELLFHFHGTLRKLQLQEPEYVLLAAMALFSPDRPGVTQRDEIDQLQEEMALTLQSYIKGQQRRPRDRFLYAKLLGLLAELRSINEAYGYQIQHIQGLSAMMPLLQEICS
Chain of Luciferin 4-monooxygenase (Photinus pyralis) (P08659 whole entry, looked up): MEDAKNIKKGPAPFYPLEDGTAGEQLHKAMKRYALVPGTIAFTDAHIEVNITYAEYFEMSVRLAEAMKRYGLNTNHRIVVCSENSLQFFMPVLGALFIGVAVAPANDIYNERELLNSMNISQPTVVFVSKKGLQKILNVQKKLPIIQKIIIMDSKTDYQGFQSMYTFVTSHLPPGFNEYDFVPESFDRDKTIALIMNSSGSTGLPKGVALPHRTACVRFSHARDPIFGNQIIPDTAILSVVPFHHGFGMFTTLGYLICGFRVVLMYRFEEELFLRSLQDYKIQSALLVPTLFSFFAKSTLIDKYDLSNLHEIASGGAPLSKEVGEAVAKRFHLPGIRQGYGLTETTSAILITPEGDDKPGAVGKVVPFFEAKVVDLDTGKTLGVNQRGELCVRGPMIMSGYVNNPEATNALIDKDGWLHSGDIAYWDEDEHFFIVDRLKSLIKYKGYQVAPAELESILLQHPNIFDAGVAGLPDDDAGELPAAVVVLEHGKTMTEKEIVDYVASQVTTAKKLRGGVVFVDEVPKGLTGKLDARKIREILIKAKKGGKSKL
Chain of Retinoic acid receptor RXR-alpha (Homo sapiens) (P19793 whole entry, looked up): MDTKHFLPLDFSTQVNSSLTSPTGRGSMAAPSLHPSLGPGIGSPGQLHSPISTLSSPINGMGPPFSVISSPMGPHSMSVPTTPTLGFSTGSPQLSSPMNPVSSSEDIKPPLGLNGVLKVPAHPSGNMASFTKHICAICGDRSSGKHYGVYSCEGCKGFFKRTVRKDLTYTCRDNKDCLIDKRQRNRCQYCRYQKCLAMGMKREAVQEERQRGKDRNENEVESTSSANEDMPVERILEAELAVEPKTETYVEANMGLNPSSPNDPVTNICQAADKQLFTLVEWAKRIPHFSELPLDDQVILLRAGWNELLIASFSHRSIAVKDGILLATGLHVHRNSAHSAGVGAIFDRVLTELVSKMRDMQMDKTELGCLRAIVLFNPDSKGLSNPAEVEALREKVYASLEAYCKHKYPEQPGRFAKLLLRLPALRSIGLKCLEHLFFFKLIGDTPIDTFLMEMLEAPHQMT

As for `CC1=C(C(=O)O)N2C(=O)[C@@H](NC(=O)[C@H](N)c3ccc(O)cc3)[C@H]2SC1`, the Potency entry in assay [1], in assay [5], in assay [6], in assay [7], in assay [8] and in assay [10] was “inactive” each time. For the same compound, the compound was called inactive in assay [2], in assay [3], in assay [4], in assay [9] and in assay [11].

With `CCCOC(=O)C(C)O` (stereo unspecified), the Potency result in assay [1], in assay [6], in assay [12], in assay [7], in [8] and in [10] was “inactive” throughout. In addition, the outcome in assay [2], in [3], in assay [4], in assay [9] and in assay [11] was inactive.

For `CCOC(=O)CC(=O)c1ccccc1`, the Potency entry in assay [1], in assay [6], in [12], in [7], in assay [8] and in assay [10] was “inactive” each time. The compound was classed as inactive in [2], in assay [3], in assay [4], in [9] and in [11].

As to `COc1ccc2nc(SCc3ncc(C)c(OC)c3C)[nH]c2c1`, the Potency result in assay [1], in [6], in assay [7], in assay [8] and in assay [13] was “inactive” each time. Further, the result in assay [2], in assay [3], in assay [4], in assay [9], in assay [11] and in assay [14] was inactive. The Potency in assay [12] was 13.8 µM (active).

`CCCCCCOc1ccccc1C(N)=O`: the Potency entry in assay [1], in [6], in [7] and in [8] was “inactive” in each case. In addition, the call in [2], in [3], in assay [4] and in assay [11] was inactive. Moreover, the Potency in [5] was 13.3 µM (active).

`COc1cc(N)ccc1C`: the Potency entry in assay [1], in assay [5], in [12], in [7] and in assay [8] was “inactive” in each case. For the same compound, the outcome in [2], in assay [3], in [4], in assay [9], in [11] and in assay [14] was inactive. Also, the Potency in assay [13] is 1.52 µM (active).

In the case of `O=S(=O)(O)c1ccc2cc(O)c(S(=O)(=O)O)cc2c1`, the Potency entry in assay [1], in assay [6], in assay [12], in assay [7], in [8] and in [10] was “inactive” each time. The result in [2], in assay [3], in assay [4], in assay [9] and in assay [11] was inactive.

Consider `COc1ccc2c(c1OC)C(=O)O[C@@H]2[C@H]1c2c(cc3c(c2OC)OCO3)CCN1C`, for which the Potency entry in assay [1], in assay [12] and in assay [13] was “inactive” each time. Further, the outcome in assay [2], in [3], in assay [4], in assay [15], in assay [16] and in assay [17] was inactive. Besides, the compound was classed as inactive in [18], in assay [9] and in [14]. Further, the Potency in [6] is 11.9 µM (active); in assay [7] it was 8.41 µM (active); in [8] it was 10.6 µM (active).

Consider `O=C1c2ccccc2C(=O)C1c1ccccc1`, for which the Potency entry in assay [1], in [5], in assay [6], in [7], in assay [8] and in assay [10] was “inactive” in each case. The result in assay [2], in assay [3], in assay [4], in assay [9] and in assay [11] was inactive.

Consider `COC(=O)CCCCCCCC(=O)OC`, for which the Potency entry in assay [1], in assay [6], in assay [12], in assay [7], in assay [8] and in assay [10] was “inactive” each time. The Potency entry in [13] is “inactive”. Also, the call in assay [2], in assay [3], in [4], in assay [9], in [11] and in [14] was inactive.

Values taken from PubChem BioAssay (Tox21).
